The structures appear in SMILES notation.

This passage reports inhibition results from ChEMBL document CHEMBL1961873, “Compounds: GSK PKIS; Assays: Nanosyn kinase panel” (2012).
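Also: reported figures are averaged percent inhibition of FER.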

Sequence of Tyrosine-protein kinase Fer (Homo sapiens) (P16591 whole entry, looked up): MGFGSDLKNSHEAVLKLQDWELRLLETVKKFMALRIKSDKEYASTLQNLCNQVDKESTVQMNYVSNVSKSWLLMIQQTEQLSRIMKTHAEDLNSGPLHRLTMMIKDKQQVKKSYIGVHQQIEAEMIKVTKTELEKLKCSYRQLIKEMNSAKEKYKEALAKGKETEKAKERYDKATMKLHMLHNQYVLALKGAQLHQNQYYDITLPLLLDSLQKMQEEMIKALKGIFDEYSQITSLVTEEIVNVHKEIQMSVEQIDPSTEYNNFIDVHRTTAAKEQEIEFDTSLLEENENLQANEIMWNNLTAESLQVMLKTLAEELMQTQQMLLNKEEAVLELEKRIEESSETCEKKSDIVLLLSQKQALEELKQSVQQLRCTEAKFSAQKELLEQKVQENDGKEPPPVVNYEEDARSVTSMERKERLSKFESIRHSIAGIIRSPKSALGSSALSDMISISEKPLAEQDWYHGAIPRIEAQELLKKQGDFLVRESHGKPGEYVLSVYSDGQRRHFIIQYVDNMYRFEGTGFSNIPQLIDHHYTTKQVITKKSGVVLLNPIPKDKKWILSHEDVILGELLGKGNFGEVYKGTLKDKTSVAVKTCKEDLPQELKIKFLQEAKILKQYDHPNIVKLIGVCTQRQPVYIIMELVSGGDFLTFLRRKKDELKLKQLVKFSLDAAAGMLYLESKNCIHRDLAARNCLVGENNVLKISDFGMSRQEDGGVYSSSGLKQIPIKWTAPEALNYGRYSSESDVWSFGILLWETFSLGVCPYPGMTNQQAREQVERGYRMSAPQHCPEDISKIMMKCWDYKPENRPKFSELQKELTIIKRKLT

This assay concerns the target Tyrosine-protein kinase Fer (Homo sapiens) (UniProt P16591). As to conditions: at 0.1 µM.
As for `CN(C)C(=O)O[C@H]1CN[C@H](C#Cc2cc3ncnc(Nc4ccc(OCc5cccc(F)c5)c(Cl)c4)c3s2)C1`, the inhibition was found to be 1.02%.
As for `CCS(=O)(=O)c1ccc(OC)c(Nc2ncc(-c3cccc(OC)c3)o2)c1`, the figure is -0.2%; as for `COc1cc2ncn(-c3cc(OCc4ccccc4S(C)(=O)=O)c(C#N)s3)c2cc1OC`, 6.67%.
Regarding `[O-][S+]1CCN(Cc2ccc(-c3ccc4ncnc(Nc5ccc(OCc6ccccc6)c(Cl)c5)c4c3)o2)CC1`, the inhibition was -2.55%.
As for `OCc1ccc(-c2nc(-c3ccccn3)c(-c3ccc4c(c3)OCO4)[nH]2)cc1`, the figure is 2.2%.
In the case of `COc1cc(/C=N/Nc2ncnc3c2cnn3C(C)C)ccc1O`, the inhibition was 2.02%.
With `Nc1nccc(-c2c(-c3ccc(F)cc3)nn3cc(C(F)(F)F)ccc23)n1` the figure was 5.04%; with `CN(C)CCCn1c(-c2nonc2N)nc2cnccc21`, 1.8%; with `COc1cc(Nc2nccc(-c3cnn4ncccc34)n2)cc(OC)c1`, 11.1%.
With `NS(=O)(=O)c1cccc(-c2cc3ccncc3cc2OCc2ccccc2)c1` the figure was 3.7%.
As for `CN1CCN(C(=O)c2ccc(NC(=O)Nc3ccc(N(C)c4ccnc(Nc5ccc(CS(C)(=O)=O)cc5)n4)cc3)cc2)CC1`, the figure is 16.2%.
Consider `Cc1ccc2c(c1)/C(=N/Nc1ccc(S(N)(=O)=O)cc1)C(=O)N2`, for which the inhibition turned out to be 1.02%.
For the compound `Cc1ccc(NC(=O)CC2CC2)cc1-c1ccc(C(=O)NCC2CC2)cc1`, the inhibition was 4.27%.
As for `CN(c1ccc(NC(=O)Nc2ccc(OC(F)(F)F)cc2)cc1)c1ccnc(Nc2cccc(S(N)(=O)=O)c2)n1`, the figure is 12.6%; as for `C[C@@H](Oc1cc(-n2cnc3ccc(OC[C@@H](O)CO)cc32)sc1C(N)=O)c1ccccc1Cl`, -1.75%; as for `Cc1ccc(C(=O)NC2CC2)cc1-c1ccc2[nH]ncc2c1`, -2.95%.
As for `COc1ccc(-c2nn3ncccc3c2-c2ccnc(Nc3cccc(C(F)(F)F)c3)n2)cc1`, the figure is 0.8%.
As for `CN(C)C(=O)O[C@@H]1CN[C@@H](C#Cc2cc3ncnc(Nc4ccc(OCc5cccc(F)c5)c(Cl)c4)c3s2)C1`, the figure is 0.75%; as for `CC(C)c1ccc2c(c1)NC(=O)/C2=N/Nc1ccc(S(N)(=O)=O)cc1`, 0.16%.
`NS(=O)(=O)c1ccc(NC=C2C(=O)Nc3ccc4ncsc4c32)cc1`: the inhibition was found to be 5.32%.
With `C[C@@H](Oc1cc(-n2cnc3ccc(OCC4CCN(C)CC4)cc32)sc1C(N)=O)c1ccccc1C(F)(F)F` the figure was -2.09%; with `CN(C)c1cc2c(Nc3ccc4c(cnn4Cc4ccccc4)c3)ncnc2cn1`, 1.79%; with `Cc1ccc(Nc2ccnc(Nc3cccc(C(N)=O)c3)n2)cc1O`, 4.75%.
With `CCS(=O)(=O)c1ccc(OC)c(Nc2nccc(N(C)c3ccc4c(C)n[nH]c4c3)n2)c1` the figure was 2.69%; with `COC(=O)Nc1nc2cc(Oc3ccc(NC(=O)Nc4cccc(Br)c4)cc3)ccc2[nH]1`, 2.5%.
As for `CC(C)c1ccc(Nc2nccc(-c3cnn4ncccc34)n2)cc1`, the figure is 5.74%; as for `NS(=O)(=O)c1ccc(N/N=C2\C(=O)Nc3ccc(Cl)cc32)cc1`, 2.95%; as for `COc1cccc(-n2ncc3c(N/N=C/c4ccc(C)cc4)ncnc32)c1`, 8.13%.
Take `CCn1c(-c2nonc2N)nc2ccc(F)cc21`: the inhibition is 3.01%.
As for `COc1cc2ncnc(Nc3ccc4c(cnn4Cc4ccccc4)c3)c2cc1OC`, the figure is 0.84%.
As to `Nc1nccc(C#Cc2cncnc2Nc2ccc(OCc3cccc(F)c3)c(Cl)c2)n1`, the inhibition was found to be 2.1%.
With `Cc1cc(-c2ccccn2)cc(C)c1/C=C/c1cncc(-c2nn[nH]n2)c1` the figure was -0.04%; with `CS(=O)(=O)Nc1cccc(-c2ccc3c(NC(=O)C4CC4)n[nH]c3c2)c1`, -0.81%; with `O=C1Nc2ccc(-c3cccnc3)cc2C1=Cc1cc(Br)c(O)c(Br)c1`, 8.12%.

For orientation: inhibition means the change of the read-out against control, counted positive when it falls.
